Measurements from PubChem BioAssay (EPA / NIEHS).
Inconclusive results are not listed. More than one record can exist for a structure, and the calls need not agree. Calls of active or inactive are those of the source. The calls were made as follows: active = hit-call score of the fitted dose curve at least 0.9, where 1 is the maximum; inconclusive = response in the unintended direction; inactive = score below 0.9.

Biological target: Luciferin 4-monooxygenase (Photinus pyralis) (UniProt P08659)
Sequence (P08659 whole entry, looked up): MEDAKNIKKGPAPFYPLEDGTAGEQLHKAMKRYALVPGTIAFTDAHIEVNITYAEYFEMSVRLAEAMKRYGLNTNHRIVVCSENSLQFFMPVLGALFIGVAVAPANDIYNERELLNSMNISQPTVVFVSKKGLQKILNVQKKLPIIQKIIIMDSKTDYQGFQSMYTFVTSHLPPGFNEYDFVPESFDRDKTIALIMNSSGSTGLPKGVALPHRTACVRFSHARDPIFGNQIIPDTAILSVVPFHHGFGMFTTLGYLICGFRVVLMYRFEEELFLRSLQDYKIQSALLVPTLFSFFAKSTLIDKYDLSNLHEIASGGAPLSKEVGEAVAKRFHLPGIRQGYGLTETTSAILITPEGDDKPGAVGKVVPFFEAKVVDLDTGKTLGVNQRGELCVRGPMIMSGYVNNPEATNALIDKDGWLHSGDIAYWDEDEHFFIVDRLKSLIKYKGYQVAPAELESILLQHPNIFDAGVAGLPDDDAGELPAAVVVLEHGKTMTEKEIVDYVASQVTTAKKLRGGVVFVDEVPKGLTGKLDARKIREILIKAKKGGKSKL
Test: CCTE_Simmons_QuantiLum_inhib_2: CCTE's Firefly Luciferase Inhibition Assay, Simmons Lab (AID 2283767);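 as to AC50: potency for inhibitors that lower luciferase luminescence relative to DMSO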
Method in brief: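 Luminescence loss relative to DMSO vehicle defines inhibition; detection reagent containing 150 uM D-luciferin and 147 uM dATP (final, pH 7.8) is injected immediately before each read. Enzyme is preincubated with an 8-point titration (5 nM–87.5 uM final) for 30 min at 37C.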
With `CCCCCCCCCCCCOC(=O)c1cc(O)c(O)c(O)c1` the outcome was “inactive”. For `Cc1cc(C(C)(C)C)c(O)c(C(C)(C)C)c1`, the outcome was “inactive”. In the case of `CCc1cccc(CC)c1N(COC)C(=O)CS(=O)(=O)O`, the outcome is reported as “inactive”. For `CN(Cc1cnc2nc(N)nc(N)c2n1)c1ccc(C(=O)N[C@@H](CCC(=O)O)C(=O)O)cc1`, the outcome was “inactive”. For `Cc1[nH]nc2c1N=C(c1ccccc1Cl)c1cc([N+](=O)[O-])ccc1N2`, the AC50 was 44.6 µM (active). For `C[C@]12CC[C@@H]3c4ccc(O)cc4CC[C@H]3[C@@H]1C[C@@H](O)[C@@H]2O`, the outcome was “inactive”. For `COc1cc([N+](=O)[O-])ccc1N`, the outcome was “inactive”. For `Cc1cc(C(=C2C=CC(=Nc3ccc(S(=O)(=O)O)cc3)C=C2)c2ccc(Nc3ccc(S(=O)(=O)O)cc3)cc2)cc(S(=O)(=O)O)c1N`, the AC50 was 42.8 µM (active). In the case of `Cc1cc(Cc2cc(C)cc(C(C)(C)C)c2O)c(O)c(C(C)(C)C)c1`, the outcome is reported as “inactive”. With `CCCCCCCCCCCC` the outcome was “inactive”. In the case of `O=C1OC2(c3ccccc31)c1cc(I)c(O)c(I)c1Oc1c2cc(I)c(O)c1I`, the AC50 is reported as 6.41 µM (active). For `CCCCCCc1ccc(N)cc1`, the AC50 was 77.1 µM (active).

Test system: not listed separately
Test: ACEA_AR_agonist_AUC_viability: ACEA Biosciences xCELLigence Real-Time Cell Analysis on Androgen Receptor Agonism for Viability (AID 2283775);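 as to AC50: viability read 80 hours after compound addition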
Method in brief: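 Real-time impedance tracking of 22Rv1 growth, readings every 5 min for 5 h then hourly; area-under-curve viability endpoint at 80 hours, relative to DMSO. Compounds at eight concentrations, 1:4 steps, top 100 uM, n = 2.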
For `Cc1ccc(S(=O)(=O)O)cc1`, the outcome was “inactive”. With `CCCCCCCCCCCCOC(=O)c1cc(O)c(O)c(O)c1` the AC50 was 7.6 µM (active). With `CCCCC=O` the outcome was “inactive”. With `Cc1cc(C(C)(C)C)c(O)c(C(C)(C)C)c1` the outcome was “inactive”. In the case of `c1cnc2c(c1)ccc1cccnc12`, the AC50 is reported as 3.4 µM (active). With `CCCCCCCCCCCC(=O)O` the outcome was “inactive”. For `CN(Cc1cnc2nc(N)nc(N)c2n1)c1ccc(C(=O)N[C@@H](CCC(=O)O)C(=O)O)cc1`, the AC50 was 0.787 µM (active). For `Cc1[nH]nc2c1N=C(c1ccccc1Cl)c1cc([N+](=O)[O-])ccc1N2`, the AC50 was 1.75 µM (active). For `O=C1NS(=O)(=O)c2ccccc21`, the outcome was “inactive”. For `CCC(C)c1ccccc1O` (centres undefined), the outcome was “inactive”. With `CCc1ccccc1O` the outcome was “inactive”. For `CC(C)[C@@H]1CC[C@@H](C)C[C@H]1O`, the outcome was “inactive”. In the case of `COc1cc([N+](=O)[O-])ccc1N`, the outcome is reported as “inactive”. With `Cc1cc(C(=C2C=CC(=Nc3ccc(S(=O)(=O)O)cc3)C=C2)c2ccc(Nc3ccc(S(=O)(=O)O)cc3)cc2)cc(S(=O)(=O)O)c1N` the outcome was “inactive”. With `CC(C)c1c(C(=O)Nc2ccccc2)c(-c2ccccc2)c(-c2ccc(F)cc2)n1CC[C@@H](O)C[C@@H](O)CC(=O)O` the AC50 was 4.23 µM (active). For `NS(=O)(=O)O`, the outcome was “inactive”. For `Cc1ccc(C)c(S(=O)(=O)O)c1`, the outcome was “inactive”. With `CCCCC(CC)C(=O)O` (centres undefined) the AC50 was 4.14 µM (active) and the outcome was “inactive”. With `CCCCc1oc2ccccc2c1C(=O)c1cc(I)c(OCCN(CC)CC)c(I)c1` the AC50 was 9.56 µM (active). In the case of `Cc1cc(Cc2cc(C)cc(C(C)(C)C)c2O)c(O)c(C(C)(C)C)c1`, the outcome is reported as “inactive”. With `NCCN` the outcome was “inactive”. In the case of `CN(C)CCOC(c1ccccc1)c1ccccc1`, the outcome is reported as “inactive”. With `CC(O)COc1ccccc1` (centres undefined) the outcome was “inactive”. In the case of `O=C(CCCN1CCC(O)(c2ccc(Cl)cc2)CC1)c1ccc(F)cc1`, the AC50 is reported as 63.8 µM (active). With `CCCCCCCCCCCC` the outcome was “inactive”. In the case of `OCC(CO)(CBr)CBr`, the outcome is reported as “inactive”. With `CCCCCCc1ccc(N)cc1` the outcome was “inactive”. With `NC(=NCCCCCCN=C(N)/N=C(\N)Nc1ccc(Cl)cc1)/N=C(\N)Nc1ccc(Cl)cc1` the AC50 was 10.5 µM (active).

Test system: not listed separately
Test: ACEA_AR_antagonist_AUC_viability: ACEA Biosciences xCELLigence Real-Time Cell Analysis on Androgen Receptor Antagonism for Viability (AID 2283776);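 also: 22Rv1 human prostate cancer cells growing on impedance electrode plates; hits lower the growth signal relative to DMSO meaning cytotoxicity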
Method in brief: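 Viability endpoint from label-free cell-index monitoring: 22Rv1 cultures treated with an eight-point 1:4 dilution series starting at 100 uM final, AUC at 80 h fitted against DMSO.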
With `Cc1ccc(S(=O)(=O)O)cc1` the outcome was “inactive”. In the case of `CCCCCCCCCCCCOC(=O)c1cc(O)c(O)c(O)c1`, the AC50 is reported as 3.44 µM (active). With `CCCCC=O` the outcome was “inactive”. In the case of `Cc1cc(C(C)(C)C)c(O)c(C(C)(C)C)c1`, the AC50 is reported as 0.144 µM (active). In the case of `c1cnc2c(c1)ccc1cccnc12`, the AC50 is reported as 3.57 µM (active). With `CCCCCCCCCCCC(=O)O` the outcome was “inactive”. For `CN(Cc1cnc2nc(N)nc(N)c2n1)c1ccc(C(=O)N[C@@H](CCC(=O)O)C(=O)O)cc1`, the AC50 was 0.551 µM (active). For `Cc1[nH]nc2c1N=C(c1ccccc1Cl)c1cc([N+](=O)[O-])ccc1N2`, the AC50 was 2.04 µM (active). In the case of `O=C1NS(=O)(=O)c2ccccc21`, the outcome is reported as “inactive”. In the case of `C[C@]12CC[C@@H]3c4ccc(O)cc4CC[C@H]3[C@@H]1C[C@@H](O)[C@@H]2O`, the AC50 is reported as 1.16 µM (active). For `CCC(C)c1ccccc1O` (centres undefined), the outcome was “inactive”. With `CCc1ccccc1O` the outcome was “inactive”. For `CC(C)[C@@H]1CC[C@@H](C)C[C@H]1O`, the AC50 was 0.541 µM (active). For `COc1cc([N+](=O)[O-])ccc1N`, the outcome was “inactive”. In the case of `Cc1cc(C(=C2C=CC(=Nc3ccc(S(=O)(=O)O)cc3)C=C2)c2ccc(Nc3ccc(S(=O)(=O)O)cc3)cc2)cc(S(=O)(=O)O)c1N`, the outcome is reported as “inactive”. For `CC(C)c1c(C(=O)Nc2ccccc2)c(-c2ccccc2)c(-c2ccc(F)cc2)n1CC[C@@H](O)C[C@@H](O)CC(=O)O`, the AC50 was 4.96 µM (active). In the case of `NS(=O)(=O)O`, the outcome is reported as “inactive”. For `Cc1ccc(C)c(S(=O)(=O)O)c1`, the AC50 was 0.221 µM (active). For `CCCCC(CC)C(=O)O` (centres undefined), the outcome was “inactive”. In the case of `CCCCc1oc2ccccc2c1C(=O)c1cc(I)c(OCCN(CC)CC)c(I)c1`, the AC50 is reported as 9.15 µM (active). With `Cc1cc(Cc2cc(C)cc(C(C)(C)C)c2O)c(O)c(C(C)(C)C)c1` the AC50 was 21.4 µM (active). For `NCCN`, the outcome was “inactive”. For `CN(C)CCOC(c1ccccc1)c1ccccc1`, the outcome was “inactive”. With `CC(O)COc1ccccc1` (centres undefined) the outcome was “inactive”. For `O=C(CCCN1CCC(O)(c2ccc(Cl)cc2)CC1)c1ccc(F)cc1`, the AC50 was 53.7 µM (active). With `OCC(CO)(CBr)CBr` the outcome was “inactive”. With `CCCCCCc1ccc(N)cc1` the outcome was “inactive”. In the case of `NC(=NCCCCCCN=C(N)/N=C(\N)Nc1ccc(Cl)cc1)/N=C(\N)Nc1ccc(Cl)cc1`, the AC50 is reported as 10.6 µM (active).
